Screens from PubChem BioAssay.
LGR2 antag: blocks bursicon-induced cAMP signaling via Drosophila LGR2; HEK293 LGR2, CRE-luciferase, bursicon-stimulated, 4 h; inhibition, % at 9.99 µM; 0.35% of 380,000 active; AID 720647;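 active = drop in luminescence signal, shown as inhibition above about 50% in the replicate tests, limit read from the data, passing the limit was not always enough; inconclusive = probably only some replicates passing the limit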;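 also: agonist challenge used bursicon conditioned medium at about half maximal strength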
HSP90 refold inh: blocks HSP90-mediated luciferase refolding in reticulocyte lysate | Rabbit reticulocyte lysate, luciferase refolding luminescence, 3 h | inhibition, % at 5.6 µM | 0.91% of 290,000 active;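 active = inhibition above the screen-wide mean plus 3 SD, computed separately per campaign, cut at about 16% in these data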;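 also: inhibitors lower the luminescence because luciferase stays unfolded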
TROY NFkB inh: inhibitors of TROY-dependent NF-kB signaling. Q293 LMP1-TROYcd NF-kB luciferase reporter, 4 h. inhibition, % at 10 µM. 0.98% of 360,000 active. AID 1347056;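 active = compounds whose plate-normalised and pattern-corrected inhibition of the luciferase reporter signal at the single screening dose is 50% or more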
TWEAK Fn14 block: TWEAK-Fn14 signaling inhibition; TWEAK-stimulated Fn14 reporter cells, luciferase luminescence, 8 h; inhibition, % at 10 µM; 2% of 360,000 active; AID 1159606; in the data active = inhibition above about 50%
A number is an active result; n = inactive; u = inconclusive; x = no result given; ! = not confirmed by another sample. In the library only some 2.2% were active in any assay of this set; here they are far more common.

SMILES	LGR2 antag	HSP90 refold inh	TROY NFkB inh	TWEAK Fn14 block
Oc1ccc(N=Nc2ccc3c(c2)OCCO3)c2cccnc12	n	n	76	n
Cc1onc(-c2ccccc2)c1C(=O)OCC(=O)Nc1ccc(OC(F)(F)F)cc1	n	x	52.2	n
CCS(=O)(=O)Nc1ccc2c(c1)C(=O)N(C)C[C@H](OC)[C@@H](C)CN(C(=O)NC(C)C)[C@@H](C)CO2	n	x	x	x
Cc1ccc(S(=O)(=O)CCC(=O)c2ccc(F)cc2)cc1	n	n	n	n
O=C(Nc1ccc(Cl)cc1)Nc1csc([N+](=O)[O-])c1	n	n	n	66.8
CCC(=O)N(C)C[C@@H]1Oc2cc(-c3cncnc3)ccc2S(=O)(=O)N([C@@H](C)CO)C[C@H]1C	n	x	x	x
O=C1CCCc2cc3c(cc21)CCCC3	x	x	n	n
COc1ccc([N+](=O)[O-])cc1NCc1c(F)cccc1F	n	x	n	59
CCCCCCc1cc2cc(C(=O)Nc3cccc(OC)c3)c(=O)oc2cc1O	n	n	n	59.1
COc1ccc(CNC(=O)C[C@@H]2C[C@H]3c4cc(NC(=O)NC5CCCC5)ccc4O[C@H]3[C@@H](CO)O2)cc1	n	x	x	x
O=C(C[C@H]1C=C[C@H](NC(=O)c2ccccn2)[C@H](CO)O1)NCc1cccc(F)c1	n	x	x	x
O=C(c1ccc2oc(CCc3ccccc3)nc2c1)N1CCC(O)CC1	n	n	58	n
C#CCN(C[C@@H]1[C@@H](OC(=O)NCc2ccccc2F)[C@@H](OC(=O)NCc2ccccc2F)Cn2c(=O)ccc(=O)n21)S(=O)(=O)c1ccc(C)cc1	68	x	61	107
CCCC#Cc1cnc2c(c1)C(=O)N([C@@H](C)CO)C[C@@H](C)[C@@H](CN(C)C(=O)C1CCCCC1)O2	n	x	x	x
O=C(c1ccccc1Cl)N(C(=O)c1ccccc1Cl)c1nccc(-c2cccs2)n1	x	n	66.8	77.0
COc1ccc(-c2cn3c(C)c(C(=O)N4CCN(c5ccccc5)CC4)sc3n2)cc1	n	x	n	n
COCC#Cc1ccc2c(c1)O[C@H](CN(C)S(=O)(=O)c1cccc(OC)c1)[C@H](C)CN([C@@H](C)CO)S2(=O)=O	n	x	x	x
Cc1nc2ccccc2c(=O)n1NC(=O)c1ccc(Cl)cc1	n	n	n	n
CC1CN(C(=O)COC(=O)c2ccc(O)cc2)CC(C)O1 (stereo unspecified)	n	n	n	n
Fc1ccc(-c2noc(-c3ccc4c(c3)CCO4)n2)cc1	n	n	n	61
COc1ccc(CCn2c(N)c(C(=O)NCc3ccco3)c3nc4ccccc4nc32)cc1	n	n	65	61
CCCNC(=O)C[C@H]1CC[C@@H]2[C@H](COC[C@@H](O)CN2C(=O)C2CCOCC2)O1	n	x	x	x
Cc1ccc(-n2c(C)c([N+](=O)[O-])c3ccc(O)c(CN(C)C)c32)cc1	x	n	50.7	75.0
CC(C)(C)NC(=O)c1cccc(NC(=O)c2ccc3c(c2)C(=O)N(C(C)(C)C)C3=O)c1	83	n	57	n
N#CCC(=O)NNC(=S)Nc1ccccc1C(F)(F)F	n	n	n	64.7
SMILES	LGR2 antag	HSP90 refold inh	TROY NFkB inh	TWEAK Fn14 block
Cc1nn(Cc2ccccc2)c(Cl)c1/C=N/NC(=O)c1cccnc1	n	n	n	n
Cc1ccc(-c2ccc3c(c2)O[C@H](CN(C)C(=O)C2CCCCC2)[C@@H](C)CN([C@H](C)CO)S3(=O)=O)cc1	n	x	x	x
CC(C)NC(=O)COC(=O)c1cc(F)c(F)cc1Cl	x	n	n	n
N#Cc1ccc(-c2ccc(C3[C@@H]4CN(C(=O)C5CCC5)C[C@H]3N4)cc2)cc1 (stereo partly specified)	70!	x	x	x
O=C(N[C@@H]1CC[C@H](CCNS(=O)(=O)c2ccc(F)cc2)O[C@H]1CO)C1CCCC1	n	x	x	x
O=C(COC(=O)c1ccco1)c1ccc(F)cc1	n	n	n	n
C[C@H](CO)N1C[C@H](C)[C@@H](CN(C)S(=O)(=O)c2ccc(F)cc2)Oc2cc(C3=CCCCC3)ccc2S1(=O)=O	n	x	x	x
CCCc1nn(C)c(C(=O)Nc2cccc(C)c2)c1Cl	n	n	n	n
O=C(Nc1ccc(N2CCCCC2)cc1)c1ccccc1	x	27.6	n	n
CC(=O)NNc1ncnc2c1cnn2-c1ccc(C)c(C)c1	n	n	53.9	65.6
Cc1ccc2nc(NC(=O)COC(=O)c3ccncc3)sc2c1	n	n	n	n
CCOc1ccc(C(=O)NCCCCNC(=O)c2ccc(OCC)cc2)cc1	n	n	n	n
Cc1ccc(S(=O)c2snnc2C)cc1 (stereo unspecified)	n	n	n	n
O=C(CSc1nnc(-c2ccccc2Br)o1)N1CCOCC1	n	n	n	n
COc1ccc2c3c([nH]c2c1)[C@@H](CO)N(Cc1ccccc1F)CC31CN(C(=O)C2CCCC2)C1	n	x	x	x
Cc1ccc(NC(=O)c2ccc(OCC3CCCO3)cc2)nc1 (stereo unspecified)	n	x	n	n
CCc1ccc(NC(=O)c2ccc(F)c(S(=O)(=O)NCC3COc4ccccc4O3)c2)cc1 (stereo unspecified)	n	n	n	62
COc1ccccc1NC(=O)N[C@@H]1CC[C@@H](CCNC(=O)c2ccc3c(c2)OCO3)O[C@@H]1CO	n	x	x	x
COc1ccc2cc(C(=O)/C=C/c3cc(OC)c(OC)c(OC)c3)ccc2c1	n	n	n	n
O=C(CCc1nc(-c2ccccc2F)no1)Nc1ccc(Oc2ccccc2)cc1	n	n	n	52
NNC(=O)CSc1nc(-c2ccccc2)cn1-c1ccccc1	n	n	72	63
COc1ccc2c3c([nH]c2c1)[C@@H](CO)N(C(=O)Cc1ccccc1)CC31CCN(C(=O)Cc2ccccc2)CC1	n	x	x	x
CCCCOc1ccc(C(=O)Nc2ccc(N3CCN(C(=O)C(C)C)CC3)cc2)cc1	x	n	n	59.0
c1ccc(-c2cnc(-c3ccccn3)nn2)cc1	n	x	n	n
O=C(COc1cccc(Br)c1)Nc1ccc(N2CCOCC2)cc1N1CCOCC1	n	x	n	n
SMILES	LGR2 antag	HSP90 refold inh	TROY NFkB inh	TWEAK Fn14 block
COC(=O)C1CCN(C(=O)CSc2ccccc2)CC1	n	n	n	n
NS(=O)(=O)c1ccc(CCNC(=O)/C=C/c2ccc(S(=O)(=O)N3CCOCC3)cc2)cc1	n	x	n	84
N#Cc1c(NC(=O)CSc2nc(N)cc(=O)[nH]2)sc2c1CCCCCC2	n	n	n	n
Cc1cccc(C)c1NC(=O)Cn1cnc2c(=O)n(C)c(=O)n(C)c21	x	n	n	n
Nc1c(S(=O)(=O)c2cccs2)c2nc3ccccc3nc2n1Cc1cccs1	x	n	70	n
CCc1nc(NCC2CCCO2)c2oc3ccccc3c2n1 (stereo unspecified)	x	n	x	86.9
FC(F)(F)c1nc2nc(Cl)c(Cl)nc2[nH]1	n	x	n	n
Cc1nn(-c2ccccc2)c(C)c1NC(=O)COC(=O)c1ccccc1OC(F)F	n	n	51	n
O=C(CO/N=C/c1ccccc1)N1c2ccccc2Oc2ccccc21	x	16	n	n
